In publication PMC7819943, “Rice protein-binding microarrays: a tool to detect cis-acting elements near promoter regions in rice” one finds binding signal data, which are given here for 54 sequences.

Over roughly 68,000 sequences, “fluorescence intensity (a.u.)” has its median near 9,100; the highest 2% begin near 16,000. The sample as a whole holds a higher share of the highest values than the screen did.

Chain of OsWRKY34 (Q0JBA9 entry or part of it): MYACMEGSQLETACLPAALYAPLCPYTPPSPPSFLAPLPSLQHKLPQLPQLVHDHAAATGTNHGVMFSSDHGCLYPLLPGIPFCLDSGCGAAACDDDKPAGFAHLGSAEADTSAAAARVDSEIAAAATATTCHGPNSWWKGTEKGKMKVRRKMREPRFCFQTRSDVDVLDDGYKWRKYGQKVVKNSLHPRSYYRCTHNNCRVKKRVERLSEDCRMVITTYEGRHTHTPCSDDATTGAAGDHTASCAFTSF

The target of this assay is OsWRKY34 (Oryza sativa, UniProt Q0JBA9 1-250). In words: protein-binding microarray (RPBM); PBS, 2% BSA, 51.3 ng/ul salmon testes DNA, 50 uM zinc acetate, 200 nM TF, 25 C, 1 h; high values mean tight binding. Conditions: protein: recombinant; tags: N-terminal polyhistidine and DsRed monomer fusion (pET32a); label: CyDye5-dUTP incorporated in the synthesized complementary strand; 3' TTTTT single-stranded linker to array surface; dsDNA, one strand shown. The essentials:
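Per-feature fluorescence intensity (arbitrary units), read on an Axon 4000B scanner, is the binding signal. Transcription factors carrying an N-terminal polyhistidine tag and DsRed fusion were expressed in E. coli BL21-CodonPlus and purified on Ni–NTA. A custom Agilent array, made double-stranded by primer extension with Cy5-dUTP and blocked with 2% BSA, was incubated with 200 nM protein in PBS, 2% BSA, salmon testes DNA and 50 µM zinc acetate at 25 °C for 1 h and then washed.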
As for “CCGTTCGCCACGTCCATCCGTTTTCTGTGCCATAGGCAGGCGGAGTCACCTAGTGCAG”, the binding signal was 9340 fluorescence intensity (a.u.).

For “GCGTGCTAAACCCTTGTGATCCGTGTATTTAACCACCTTCCGGAGTCACCTAGTGCAG”, the binding signal was 11700 fluorescence intensity (a.u.).

Consider “ATTGGATCGGATCAGATCCCTTTTGCGCACCACTCGCCTTCGGAGTCACCTAGTGCAG”, for which the binding signal was 8750 fluorescence intensity (a.u.).

Take “TCGAGGAGTGGATGGACGGATGGGTGGGTCATCACTGGTCCGGAGTCACCTAGTGCAG”: the binding signal was 8840 fluorescence intensity (a.u.).

Regarding “CCTCACGCAATTCCACAACTGCTGCTCCCACCCTCATCAGCGGAGTCACCTAGTGCAG”, the binding signal was 9580 fluorescence intensity (a.u.).

In the case of “TTTGCAATATCAGGGGTGTGTTACATATGTATTTCGATTTCGGAGTCACCTAGTGCAG”, the binding signal is 12400 fluorescence intensity (a.u.).

For “TCTACCCGCCTTCCTTTTAGTCCCCGCGTCTCCACAAAATCGGAGTCACCTAGTGCAG”, the binding signal is 10100 fluorescence intensity (a.u.).

For “TATTTTCCGTGTGTACCGTTCCGGTTATCAATACCAGCGCCGGAGTCACCTAGTGCAG”, the binding signal is 8380 fluorescence intensity (a.u.).

On to “CAGCCGCCCTACGTCAGCCAAGTCCAACGACAACGCCCAACGGAGTCACCTAGTGCAG”, for which the binding signal was 8200 fluorescence intensity (a.u.).

Consider “GCCATCAAGCTACGCCATTCAGCATTGCAACGACGACGTCCGGAGTCACCTAGTGCAG”, for which the binding signal is 64300 fluorescence intensity (a.u.).

For “TCATCCCACCGACGTCAGCAAGCCATCGCCATCAAGCCCACGGAGTCACCTAGTGCAG”, the binding signal was 9760 fluorescence intensity (a.u.).

For the sequence “ACCTCTGCTGATTCTTCTTGCTGTTTCTTTGTTGCGCATTCGGAGTCACCTAGTGCAG”, the binding signal was 11500 fluorescence intensity (a.u.).

With “CACCTCGCGCCGCGCCCCATCCTTATCGTCATGACACGCCCGGAGTCACCTAGTGCAG”, the binding signal is 8810 fluorescence intensity (a.u.).

For the sequence “TCTTAGTATCCTTGGTTGTTGGATTTTTAGTTTGCTTTATCGGAGTCACCTAGTGCAG”, the binding signal was 9350 fluorescence intensity (a.u.).

For the sequence “GGTTTTTTTTGGATTTATTGCTTTGTCACGTCTGGATCGTCGGAGTCACCTAGTGCAG”, the binding signal was 20500 fluorescence intensity (a.u.).

Consider “TGGAGAGCGTTGCTTTTTTTGGGCGGGTTTGGATTTTTATCGGAGTCACCTAGTGCAG”, for which the binding signal is 21600 fluorescence intensity (a.u.).

Regarding “TTGCTTGTCTGTTTGTTTTATTTATTTATGACGTCATTATCGGAGTCACCTAGTGCAG”, the binding signal was 12600 fluorescence intensity (a.u.).

For “AACTCTGGCACGATTTTTTTTATTGCAGTTTTCGTCGGATCGGAGTCACCTAGTGCAG”, the binding signal is 11400 fluorescence intensity (a.u.).

“GTTGGTTTTGGGGTTTTGGAGCGTTGCGGATTGCCACGGCCGGAGTCACCTAGTGCAG”: the binding signal was 10300 fluorescence intensity (a.u.).

Take “GAGGAGCTCGCCAATTGTTCCGCGTCATATCGCCAGCTCTCGGAGTCACCTAGTGCAG”: the binding signal was 9060 fluorescence intensity (a.u.).

For “ATAGTTGGTGTGTTTATGTAGACTTATTCTATTTTGACGTCGGAGTCACCTAGTGCAG”, the binding signal was 10400 fluorescence intensity (a.u.).

In the case of “AACCTCTCATTTAATAAGATTCATCACAGTCTTTTTTTTTCGGAGTCACCTAGTGCAG”, the binding signal was 9990 fluorescence intensity (a.u.).

Consider “TACCATTTCTTTCTTGCTTTTTTAATGCCTAAATCATCTTCGGAGTCACCTAGTGCAG”, for which the binding signal was 8050 fluorescence intensity (a.u.).

With “GATTCTAGTCAAATTTCTTTTAATTTTGACTACGTTTATACGGAGTCACCTAGTGCAG”, the binding signal is 11200 fluorescence intensity (a.u.).

Consider “TCGTTGACTTTTTTCTTAGTCAAATTTCTTTAAGTTTGACCGGAGTCACCTAGTGCAG”, for which the binding signal is 42400 fluorescence intensity (a.u.).

Consider “AGGAGCCAGACTTAGTTGGTGTAAGCCATTTACTAGTTGACGGAGTCACCTAGTGCAG”, for which the binding signal is 22800 fluorescence intensity (a.u.).

Regarding “GTCATTTTGTCTTTTTCTCTAAGTCAAACTTCTTTAATTTCGGAGTCACCTAGTGCAG”, the binding signal was 10900 fluorescence intensity (a.u.).

“TCATTTTGACTTTTTTTAGTCAAACTCTTTTAATTTTAATCGGAGTCACCTAGTGCAG”: the binding signal was 19600 fluorescence intensity (a.u.).

“GTTGCTGGTTTTGTTAGTTTGGTGACCTTGACTTGTAAGACGGAGTCACCTAGTGCAG”: the binding signal is 8670 fluorescence intensity (a.u.).

In the case of “AGTAATTTGACTTTTTCCTTAATCAAACTTCTTTAAGTTTCGGAGTCACCTAGTGCAG”, the binding signal is 10600 fluorescence intensity (a.u.).

On to “GACTTGATTTTTTTTCTTAATTTGACCTTTTAATTTCAAACGGAGTCACCTAGTGCAG”, for which the binding signal is 8080 fluorescence intensity (a.u.).

Consider “CCTCTAAATTTTAAGATTTTTTTAATCATTTTACCATTTTCGGAGTCACCTAGTGCAG”, for which the binding signal was 65200 fluorescence intensity (a.u.).

As to “TGTTTTCTTCTCATTCTTCTTTTTTCCCTTTCTTTTGCTCCGGAGTCACCTAGTGCAG”, the binding signal is 8390 fluorescence intensity (a.u.).

“TATTTTATCTCACTGGCTATTTCCTATGATTATTTATTTCCGGAGTCACCTAGTGCAG”: the binding signal was 11400 fluorescence intensity (a.u.).

As for “AAACCCTCTCTCTCTCTCTCTCTCACACACACACGCAAACCGGAGTCACCTAGTGCAG”, the binding signal was 10300 fluorescence intensity (a.u.).

With “CAATTTCGAGCTTCGTATCAGCATATGCTATTCCCTATTGCGGAGTCACCTAGTGCAG”, the binding signal is 10500 fluorescence intensity (a.u.).

Regarding “ATCGGTGTTGACCTCCATATGCTGATCAGGCCCCATTTCCCGGAGTCACCTAGTGCAG”, the binding signal is 8140 fluorescence intensity (a.u.).

As for “ACCTGGCTGTGCATGTACTACCCCAATGCATTTCTCTCTCCGGAGTCACCTAGTGCAG”, the binding signal was 8250 fluorescence intensity (a.u.).

In the case of “CGCCCAAGCTAGCTAGTGGCCATTATCCCATGGATATTTCCGGAGTCACCTAGTGCAG”, the binding signal was 8280 fluorescence intensity (a.u.).

Turning to “TCCCTAAATATTTGACGCCGTTGACTTTTTTAAACATGTTCGGAGTCACCTAGTGCAG”, the binding signal was 26400 fluorescence intensity (a.u.).

As to “TCTGTATTAGCGTTCGGTTGTTTTATTTGACTTTCCAAATCGGAGTCACCTAGTGCAG”, the binding signal was 8360 fluorescence intensity (a.u.).

Regarding “AAATATTTGACCGTTCGTTTATTATTTTTATTTTTTTTACCGGAGTCACCTAGTGCAG”, the binding signal is 12200 fluorescence intensity (a.u.).

Turning to “CGCTGTTTTTTTTTTATTTTGACGGGTAGTAGAGGCCGCGCGGAGTCACCTAGTGCAG”, the binding signal is 9990 fluorescence intensity (a.u.).

Regarding “GGAGCTAGTCCAACCTACCGCAGTCACACCACCCCGCTATCGGAGTCACCTAGTGCAG”, the binding signal is 9270 fluorescence intensity (a.u.).

With “GCCTGGCGCGCCTCTCCTGCTCTGTTGGACCGCCGCGCCCCGGAGTCACCTAGTGCAG”, the binding signal was 12000 fluorescence intensity (a.u.).

Consider “ACATATTGGTTGACTTTTTGCCGGGTCCACCGATTGGCACCGGAGTCACCTAGTGCAG”, for which the binding signal was 17700 fluorescence intensity (a.u.).

Turning to “GTGGGTGGTGGTTTTTTTTTCCTTTTTCCTGGTTACGACCCGGAGTCACCTAGTGCAG”, the binding signal was 23700 fluorescence intensity (a.u.).

“CCTTATACTGTCTCACTTGTCTCACACTGAAACCGTTTTCCGGAGTCACCTAGTGCAG”: the binding signal is 8410 fluorescence intensity (a.u.).

As to “GCTCTTTGGCCTGCTTCAGCCTTCAGCTTCTCCATGGTTTCGGAGTCACCTAGTGCAG”, the binding signal is 10700 fluorescence intensity (a.u.).

Consider “TCGGTTTTTACTGCTTCCATCAGACGTCGGTCTGTTTTCGCGGAGTCACCTAGTGCAG”, for which the binding signal is 9470 fluorescence intensity (a.u.).

On to “GATTTCTTTGTTGATTTTATTGGTTTTCTCCTAATCTTGCCGGAGTCACCTAGTGCAG”, for which the binding signal is 8820 fluorescence intensity (a.u.).

“ATTTTTTCCTCTAATTAAGTCATATCACATCAATTGTTTTCGGAGTCACCTAGTGCAG”: the binding signal is 10200 fluorescence intensity (a.u.).

With “TCCTCCGAATCCCAATCTCTCGCAGTTCGTTCGAGGAGCTCGGAGTCACCTAGTGCAG”, the binding signal is 8540 fluorescence intensity (a.u.).

Regarding “GTCATCCTGTTTCACTGCTAGCTCTCCCTAAATTTTGAAACGGAGTCACCTAGTGCAG”, the binding signal was 8490 fluorescence intensity (a.u.).
